# PMC4336329 (PLoS ONE, 2015)
# The whole screen tested about 310,000 compounds, of which about 14,000 (4.5%) showed an effect of 50% or more. The effect is printed as a negative number. The sample as a whole holds a higher share of strong results than the screen did.
# Molecular target: human ether-à-go-go-related gene (hERG) potassium channel (human, UniProt Q12809)
# Test: primary screen, population patch clamp on CHO cells stably expressing hERG; higher = less effect of the substance
# 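Also: peak tail current of the secondary pulse compared with the same well before compound.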
# Chain of human ether-à-go-go-related gene (hERG) potassium channel (Q12809 whole entry, looked up): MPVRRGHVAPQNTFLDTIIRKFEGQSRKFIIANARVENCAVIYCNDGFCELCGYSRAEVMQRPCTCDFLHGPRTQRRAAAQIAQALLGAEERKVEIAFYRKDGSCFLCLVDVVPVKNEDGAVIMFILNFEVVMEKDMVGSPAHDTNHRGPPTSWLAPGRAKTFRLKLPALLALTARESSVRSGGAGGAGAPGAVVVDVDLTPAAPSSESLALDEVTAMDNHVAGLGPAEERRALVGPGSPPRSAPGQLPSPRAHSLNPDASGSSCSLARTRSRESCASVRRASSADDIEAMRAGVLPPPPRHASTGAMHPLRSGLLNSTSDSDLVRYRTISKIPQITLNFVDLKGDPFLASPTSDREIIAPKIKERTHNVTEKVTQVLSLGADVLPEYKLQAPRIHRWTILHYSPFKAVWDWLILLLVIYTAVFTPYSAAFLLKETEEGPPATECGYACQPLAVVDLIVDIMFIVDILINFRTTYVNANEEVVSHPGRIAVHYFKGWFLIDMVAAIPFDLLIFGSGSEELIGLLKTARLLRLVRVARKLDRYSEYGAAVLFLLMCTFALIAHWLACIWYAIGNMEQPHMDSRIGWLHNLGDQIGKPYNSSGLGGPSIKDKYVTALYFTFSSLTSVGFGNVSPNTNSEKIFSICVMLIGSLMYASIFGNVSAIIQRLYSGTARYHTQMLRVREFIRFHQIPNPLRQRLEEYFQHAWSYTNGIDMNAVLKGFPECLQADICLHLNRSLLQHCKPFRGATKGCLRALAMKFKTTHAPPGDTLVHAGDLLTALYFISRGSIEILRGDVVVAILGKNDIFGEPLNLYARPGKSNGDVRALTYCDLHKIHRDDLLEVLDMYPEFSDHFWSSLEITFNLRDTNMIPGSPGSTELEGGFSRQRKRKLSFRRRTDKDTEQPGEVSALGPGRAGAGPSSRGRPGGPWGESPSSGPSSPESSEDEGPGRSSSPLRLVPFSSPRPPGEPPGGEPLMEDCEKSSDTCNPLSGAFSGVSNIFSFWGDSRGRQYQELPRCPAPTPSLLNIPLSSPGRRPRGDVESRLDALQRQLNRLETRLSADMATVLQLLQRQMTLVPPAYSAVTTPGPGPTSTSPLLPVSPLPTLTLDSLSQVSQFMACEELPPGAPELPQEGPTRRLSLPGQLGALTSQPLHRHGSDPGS
row,Compound,"hERG current change (%, negative = inhibition) at 10uM [%]"
1,O=NN(CCc1ccncc1)c1ccc(OCc2ccccc2)cc1,-65.2
2,CN(C)C(C)(C)C#CC(O)(c1ccccc1)c1ccccc1,-26.6
3,CCN(CC)CCCNc1nc(-c2ccccc2)nc2ccccc12.Cl,-61.4
4,CC1CC(C)CN(C(=O)COC(=O)c2cc([N+](=O)[O-])ccc2N2CCOCC2)C1 (stereo not shown),-54.7
5,Cn1cccc1CC(=O)N/N=C/c1ccc([N+](=O)[O-])cc1,-1.88
6,COc1cc(/C=C(/C#N)C(=O)Nc2ccccc2)c(Br)cc1OCc1ccc(C(=O)O)cc1,9.98
7,O=C(NC(=S)Nc1ccc(-c2ccc(CO)o2)cc1)c1cccs1,21
8,CC(C)Oc1ccc(Br)cc1C(=O)N/N=C/c1c[nH]c2ccccc12,16.2
9,Cc1ccc(OCCC(=O)O)cc1,13.4
10,COc1cccc(C(=O)C2CCCN(Cc3ccc(F)cc3)C2)c1 (stereo not shown),-18.6
11,O=C(CCCc1c[nH]c2ccccc12)N[C@@H](Cc1c[nH]c2ccccc12)C(=O)O,18.9
12,COc1ccc(N2CCN(C(=O)Cn3cnc4sc(C)c(S(=O)(=O)N5CCOCC5)c4c3=O)CC2)cc1,-20.7
13,CC(=O)c1cccc(CN2CCC(n3nccc3NC(=O)CCCc3ccccc3)CC2)c1,-37.8
14,CCC(C)(C)NC(=O)Cn1c(-c2ccc(C)cc2)noc1=O,13.5
15,Cc1ccc(S(=O)(=O)Nc2cc(-c3nn(C)c(=O)c4ccccc34)ccc2N2CCOCC2)cc1,-57
16,Cc1ccc(C2(c3noc(CN4CCC(c5ccncc5)CC4)n3)CCCC2)cc1,-55.5
17,Cc1cc(C[n+]2ccsc2N)c2ncccc2c1.[Br-],-48.2
18,CCCN1CCC(NC(=O)Nc2cc(Cl)ccc2OC)CC1,-19.1
19,Cc1ccc(-c2nc3ccccn3c2NCc2ccc3c(c2)OCO3)cc1,-69.3
20,CC(C)N(Cc1nnc(-c2ccccc2Br)o1)C(=O)c1cc(Cl)nc2ccccc12,-24.9
21,CCN1/C(=C\C(C)=O)Sc2ccc(OC)cc21,13.9
22,O=C(Nc1cc(S(=O)(=O)N2CCCCC2)ccc1Cl)c1ccc(F)cc1,-8.99

row,Compound,"hERG current change (%, negative = inhibition) at 10uM [%]"
1,COCCN1CC(C(=O)NCc2ncccc2C)CCC1=O (stereo not shown),22.6
2,O=C(O)c1ccc(NCc2nc3ccccc3n2Cc2ccccc2)cc1,-4.61
3,CC(=O)NCCC(Cc1ccccc1)c1ccco1 (stereo not shown),5.91
4,O=C(Nc1cccnc1)c1cnn2c(C(F)F)cc(C3CC3)nc12,-57.6
5,Fc1ccc(-c2oncc2-c2nnnn2-c2ccccc2)cc1F,-15.4
6,Cc1nc2ccccn2c1C(=O)N/N=C/c1ccc([N+](=O)[O-])o1,-64.1
7,CCOc1ccccc1C(=O)NCc1ccc2c(c1)OCO2,-12.1
8,O=C1N=C(N2C=CC(=C3C=CNC=C3)C=C2)/C(=C/N=NC(=O)c2ccccc2)S1,30.3
9,COc1ccc(NC(=O)CSC2CC(=O)N(c3ccc4c(c3)OCCO4)C2=O)cc1 (stereo not shown),4.54
10,CCc1ccc(OCC(=O)OCC(=O)c2c(N)n(C)c(=O)n(C)c2=O)cc1,10.2
11,CCOc1ccc(S(=O)(=O)N2CCN(S(=O)(=O)c3ccc(C(C)=O)cc3)CC2)cc1,0.493
12,COc1cccc(-c2ccc(NC(=O)C3CCCN(Cc4ccco4)C3)cc2)c1 (stereo not shown),6.02
13,O/N=C/c1ccnc(SCc2ccccc2)n1,-12.1
14,O=C(N/C=C\c1ccccc1)NCc1ccc(Cl)cc1,1.95
15,CCOC(=O)c1ccc(-n2c(CN3CCN(CCO)CC3)nc3ccc([N+](=O)[O-])cc3c2=O)cc1,-25.1
16,COc1cc(-c2[nH]ncc2CN2CCN(c3cccc(C)n3)CC2)cc(OC)c1OC,-47.3
17,O=C(Nc1cccc(O)c1)C1CCCN1C(=O)OCc1ccccc1 (stereo not shown),-7.35
18,Cc1cccc(NC(=O)c2ccc3c(c2)C(=O)N(c2ccccc2C)C3=O)n1,-10.5
19,COc1ccc2c(c1)c(/C=C/c1cc[n+](C)cc1)cn2C.[I-],12.9
20,c1coc(CNc2nc3ccccc3n2CCN2CCOCC2)c1,-33.2
21,O=c1c2[nH]c3ccc(F)cc3c2ncn1CC1CCCO1 (stereo not shown),-16
22,O=[N+]([O-])c1cccc(C2N3CCCN23)c1 (stereo not shown),12.3

row,Compound,"hERG current change (%, negative = inhibition) at 10uM [%]"
1,Cc1cc(S(=O)(=O)NCC(C)C)ccc1OCC(=O)NCc1ccccn1,-22.8
2,Clc1cccc(C2Nc3cccc4cccc(c34)N2)c1Cl,16.2
3,COCCSc1ccccc1C(=O)Nc1ccncc1,16.4
4,CC(C)c1ccc(NC(=O)N2CCCC2C(=O)Nc2ccc(-n3cnnn3)cc2)cc1 (stereo not shown),-61.8
5,CN1CC(C(=O)c2ccc(Cl)cc2)C(c2ccccc2F)C1 (stereo not shown),-46.5
6,O=C(NCc1ccc2c(c1)OCO2)C1CC(=O)N(C2CCCCCC2)C1 (stereo not shown),-11.3
7,CCOc1cccc(N(C(=O)c2ccco2)C(C(=O)NC2CCCC2)c2cccnc2)c1 (stereo not shown),0.854
8,CCCc1nc(SCC(=O)c2ccccc2)c2c(=O)n(C)c(=O)n(C)c2n1,-23.5
9,O=C(CCn1c(=O)c2ccccc2n(Cc2ccccc2)c1=O)NCc1ccc2c(c1)OCO2,-4.33
10,COc1ccc(CNc2cc(C)nc3ccc(OC)cc23)cc1,-72.8
11,CCN(CCn1cccn1)C(=O)CCc1nnc(-c2ccc3c(c2)OCO3)o1,-5.68
12,CC(C)CNC(=O)CSc1ccc(Cl)cc1,-3.84
13,Cc1ccc(NS(=O)(=O)c2cccs2)c(C)c1,-2.42
14,COc1ccc(OC)c(CNc2nc3ccccc3n2CCN2CCCCC2)c1,-72.4
15,CCCC(C(=O)Nc1cccc(S(=O)(=O)N2CCCC2)c1)c1ccccc1 (stereo not shown),-48.2
16,O=C(OCc1nc2ccccc2[nH]1)C1CCCCC1,2.85
17,Cc1nn(C)c(C)c1CNC(=O)Nc1cccc(Cl)c1C,1.35
18,Fc1ccccc1N1CCN(C2CCCN(Cc3cccc(C(F)(F)F)c3)C2)CC1 (stereo not shown),-52.1
19,COc1cccc(-c2ccc(NC(=O)C3CCCN(Cc4cnn(C(C)C)c4)C3)cc2)c1 (stereo not shown),-79.7
20,CC1CN(C(=O)/C(C#N)=C2\N=C(NC(=O)c3ccc(F)cc3)c3ccccc32)CC(C)O1 (stereo not shown),14.1
21,CC(=O)N1CCc2cc(S(=O)(=O)CCC(=O)Nc3ccccc3F)ccc21,13.3
22,C/C(=N\NC(=O)c1ccc2c(c1)OCO2)c1ccc(O)cc1,13.1

row,Compound,"hERG current change (%, negative = inhibition) at 10uM [%]"
1,Cc1ccccc1N1C(=O)C2ON(c3ccccc3)C(c3ccco3)C2C1=O (stereo not shown),16.8
2,Cc1ccc(S(=O)(=O)N2CCOC2CNC(=O)C(=O)NCCN2CCOCC2)cc1 (stereo not shown),10.6
3,CCOC(=O)C1CCN(C(=O)CSc2ccc(Cl)cc2)CC1,-32.5
4,COc1ccc(CN(C)CC(=O)Nc2ccc(SC(F)F)cc2)cc1OC,-76.2
5,CC(NC(=O)c1ccc(OC2CCN(Cc3ccccn3)CC2)cc1)c1nccs1 (stereo not shown),-10.3
6,CC1CCc2sc(C(=O)NC3CCCCC3)cc2C1 (stereo not shown),-5.4
7,O=C(O)COc1ccccc1/C=C1\SC(=S)N(c2cccnc2)C1=O,-10.1
8,OCC1(Cc2ccccc2F)CCCN(CCc2ccccc2)C1 (stereo not shown),-74.8
9,COc1ccc(OC)c(/C=C/C(=O)OCC(=O)NC2CCCCCCC2)c1,-4.68
10,CCOC(=O)C1CCN(CCCSc2ccc(Cl)cc2)CC1.Cl,-72.7
11,O=C(NNc1ccccn1)c1ccccc1CC[N+](=O)[O-],13.3
12,CCN1CCN(CCC(=O)Nc2ccc(C)cc2)CC1.Cl,-8.34
13,CN(C)c1ccc(N/C=C/C(=O)C(C)(C)C)cc1,15.9
14,O=C(O)c1ccc(Cl)c(NC(=S)NC(=O)c2cccc(COc3ccccc3)c2)c1,30.4
15,N#C/C(=C\N1CCN(Cc2ccc3c(c2)OCO3)CC1)c1nc2ccccc2s1,-52.8
16,CCN(CC)S(=O)(=O)c1ccc(OC)c(NC(=O)CSc2cc(Cl)ccc2Cl)c1,-2.76
17,CC(=O)Nc1cccc(C(=O)Nc2ccc(S(=O)(=O)N3CCCCC3)cc2)c1,-10.3
18,O=C(CCNC(=O)c1ccccc1Cl)Nc1cccc(S(=O)(=O)N2CCOCC2)c1,0.307
19,CCOC(=O)c1c(-c2ccc(C)o2)csc1N,20.5
20,COc1ccc2c(c1)[nH]c1c(=O)n(/N=C/c3ccc(OC)c(CN4CCCC4)c3)cnc12,-71.1
21,CNC(=O)c1ccc(-c2cc(C(F)(F)F)nn2C)s1,17.6
22,Cc1sc2ncnc(N/N=C/c3ccc(O)cc3)c2c1C,2.28
